From PubChem BioAssay
Many of the other results were omitted from the sample, so hits are more common in it than they were.
Pf Dd2 inh = blocks in vitro growth of P. falciparum Dd2; P. falciparum Dd2 growth, SYBR Green, 72 h; Potency, µM (titrated, usually from 28.9 µM), for inactives: at the top dose activity, negative = inhibition, usual class: inhibitors; 4.3% of 120,000 active; AID 1347417; active means well fitted inhibition curve with a large enough effect;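 further: plate controls were DMSO vehicle for no effect and reference drug for full effect; nearly all actives have a fitted effect of over 65% in size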
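Readout: SYBR Green fluorescence, 485 nm excitation, 535 nm emission, after ~16 h lysis at 37C. Before that, Dd2-infected red cells (2.5% hematocrit) grew 72 h with compound, 29 uM top final concentration.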
An asterisk follows results filed as active; i = inactive; [ ] = remark or other dose. Potency means the concentration at half of the fitted maximal effect.

SMILES	Pf Dd2 inh
CC(=O)N1CCC(C(=O)N2CCN(Cc3ccccc3)CC(O)C2)CC1 (centres undefined)	6.2%
Cc1noc([C@@H]2CC(F)(F)CN2S(=O)(=O)c2ccccc2)n1	18.1%
CN(C)c1ccc(CN[C@H]2CC(C)(C)[C@@H]3C[C@@](C)(O)CC[C@]23CCC(=O)NCCc2c[nH]c3ccccc23)cc1	-5.2%
CC(C)NC(=O)Cc1ccc(N(Cc2ccccc2)C(=O)c2ccco2)cc1	i
O=C1c2c(nc(COc3cccc(Cl)c3)n2Cc2ccccc2)NCCN1CCOc1ccccc1	-22.0%
Cc1ccccc1-c1cc(O)c2c(c1)CN(Cc1ccoc1)CCO2	11.2µM*
CC(=O)NCC(=O)N1Cc2ccccc2CC2(CCCN2CC2CCNCC2)C1 (centres undefined)	2.9%
CS(=O)(=O)N1CCc2ccc(C(=O)N3CCN(Cc4ccc5c(c4)OCO5)CC3)cc21	-3.0%
COc1ccccc1Cn1c(CNS(=O)(=O)c2ccc(C(C)C)cc2)nc2cccnc21	i
CC(C)(C)c1cc(C[C@@H]2CC[C@H](O)[C@@H](CN(CC3CC3)CC3CC3)O2)no1	4.47µM*
NC(=O)C1CCCN(Cc2ccc(-c3cnc4c(OCc5ccccc5)nccn34)cc2)C1 (centres undefined)	-10.2%
O=C(N[C@H]1C[C@H]2C(=O)NC[C@@H](CCC(=O)N3CCCCC3)N2C1)c1ccc(F)c(Cl)c1	-5.2%
O=C1NCc2ccccc2CC12CCCCN2Cc1ccnc2ccccc12 (centres undefined)	8.91µM*
COc1ccc(CN2Cc3[nH]cnc3C[C@H]2C(=O)NCc2ccc(C#N)cc2)c2ccccc12	-12.0%
COc1ccccc1C(=O)Nc1sc(Nc2ccccc2)nc1C(N)=O	39.7%
Cc1ccc(N2CCN(C(=O)C[C@H]3NC(=O)c4ccccc4NC3=O)CC2)c(C)c1	-26.2%
CNC(=O)[C@@H]1C[C@@H](O)CN1C1CCN(C(=O)Cc2cccc(C)c2)CC1	18.9%
CC(C)CNC(=O)c1ccc2c(c1)NC(C)(COCC1CC1)CO2 (centres undefined)	i
C#CC(C)(C)NS(=O)(=O)c1cc(-c2nnc(Nc3ccc(C)cc3)c3ccccc23)ccc1C	5.01µM*
COc1ccccc1-c1nnc2n1C(C(=O)NCCc1ccc(Cl)cc1)CC2 (centres undefined)	1.78µM*
COc1ccc(Nc2cc3c(cn2)CN(C)CCN3C)cc1OC	i
CC(=O)Nc1ccc(NC(=O)c2cc(-c3ccncc3)cn2Cc2ccccc2C)cc1	3.16µM*
O=C(N1CCC2(CC1)[C@H](O)C[C@@H]2OCCO)C1(c2ccccc2)CCCC1	-19.0%
Cc1cc(C)c2oc(-c3cccc(NC(=O)c4ccc(Br)o4)c3)nc2c1	40.9%
CCCS(=O)(=O)N1CCC(N2C(=O)C(OC)C23CCOCC3)CC1 (centres undefined)	-13.0%
SMILES	Pf Dd2 inh
N#Cc1ccc(CN2CCC3(CC2)CC(c2cccc(C(F)(F)F)c2)=NO3)cc1	-24.4%
C=CCNC(=O)[C@@H]1Cc2cn(CC=C)c3cccc(c23)[C@H](CC(C)C)N1	14.1µM*
Cc1noc([C@@H](C)NS(=O)(=O)c2ccc(Cl)cc2)c1C(=O)O	22.5%[44.1 µM]
O=C(NC[C@H]1O[C@H](Cc2cc(-c3ccc(F)cc3)on2)CC[C@@H]1O)c1ccc(F)cc1	-2.6%[44.1 µM]
CS(=O)(=O)N1CCC(OC2CCN(C(=O)Nc3cccc(Cl)c3)CC2)CC1	i
C=CCOC(=O)C1=C(C)N=C2SC=C(CC(=O)N3CCCC3)N2C1c1cccc(OC)c1OC (centres undefined)	5.01µM*
COc1ccccc1NC(=O)Cn1nc2n(c1=O)CCCCC2	-22.9%
COCCNC(=O)c1ccc2c(c1)N(C)C(CC(=O)N1CCC(O)CC1)CO2 (centres undefined)	-15.6%
CN(C)c1cccc(-c2cnc3[nH]cc(CC(=O)NCc4cccnc4)c3c2)c1	8.91µM*
C#CCOc1ccccc1-c1c(-c2ccccc2)ncn1CCCO	-24.2%
O=C(Cn1ccn2nc(-c3ccc(F)cc3)c(CO)c2c1=O)Nc1cccc(C(F)(F)F)c1	-1.5%
CC1CCN(C(=O)Cn2c(=O)n(CC3CCC(C(=O)NC(C)C)CC3)c(=O)c3sccc32)CC1 (centres undefined)	-12.7%
CCOC(=O)C1(Cc2cccc(Cl)c2)CCCN(Cc2cnn(C)c2)C1 (centres undefined)	i
O=C(C1CC(=O)N(c2n[nH]c3cccc(F)c23)C1)N1CCC(Cc2ccccc2)CC1 (centres undefined)	-20.7%
Cc1ccc(-c2ccc3nnc(CNC(=O)c4cccc(N(C)C)c4)n3n2)cc1	i
O=C(Nc1ccnn1C1CCN(C(=O)c2ccc3n[nH]nc3c2)CC1)C1CC1	29.6%
CCN(CC)CC(C)CNC(=O)c1cc(-c2ccc(Br)s2)nc2ccccc12 (centres undefined)	11.2µM*
COCCCNC(=O)CCCN1C(=O)COc2ccc(C(=O)COc3cccc(C)c3C)cc21	-0.9%
COc1ccc(C(=O)NCCn2cc(SCc3cc(C)ccc3C)c3ccccc32)cc1	-17.8%
CC(=O)N1CCCC(c2[nH]ccc2C(=O)NCCCn2cccn2)C1 (centres undefined)	12.3%
